From PubChem BioAssay AID1159580 (chemical genetic matrix, 2015)
Among all 5,500 compounds or so, about 2,000 (36%) were called active. About 18% were inconclusive and are not listed. Rule as the data show it: active = normalized growth mostly below about 0.91 (no sharp cut-off); inconclusive = no clear call, values can overlap the other calls; inactive = mostly above about 0.92. Some of the results follow.

Experiment: chemical genetic growth profiling, strain panel (AID 1159580);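 also: tested at 20 µM; growth read once vehicle control cultures reached saturation at 30 °C; 1 = growth at the plate median or of vehicle wells; lower values mean less growth of the strain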
Details: growth OD

Measured: normalized growth

C=CCN1CC[C@]23c4c5ccc(O)c4OC2C(=O)CC[C@@]3(O)[C@H]1C5 (some centres not stated)
inactive: S. cerevisiae deletion strains, locus YJR075W, strain HOC1, hits give low values 1 | S. cerevisiae deletion strains, locus YKL009W, strain mrt4, hits give low values 0.977 | S. cerevisiae deletion strains, locus YKL068W, hits give low values 0.993 | S. cerevisiae deletion strains, locus YKL085W, strain MDH1 (second series), hits give low values 1 | S. cerevisiae deletion strains, locus YKL085W, strain MDH1, hits give low values 1 | S. cerevisiae deletion strains, locus YKL160W, strain elf1, hits give low values 0.975 | S. cerevisiae deletion strains, locus YKL190W, strain CNB1, hits give low values 1 | S. cerevisiae deletion strains, locus YKR001C, strain vps1, hits give low values 0.989 | S. cerevisiae deletion strains, locus YKR026C, strain gcn3, hits give low values 0.979 | S. cerevisiae deletion strains, locus YKR091W, strain srl3, hits give low values 0.973 | S. cerevisiae deletion strains, locus YLL001W, strain dnm1, hits give low values 0.983 | S. cerevisiae deletion strains, locus YLL026W, hits give low values 0.988 | S. cerevisiae deletion strains, locus YLL041C, strain sdh2, hits give low values 0.963 | S. cerevisiae deletion strains, locus YLR027C, strain aat2, hits give low values 0.976 | S. cerevisiae deletion strains, locus YLR039C, strain RIC1, hits give low values 1 | S. cerevisiae deletion strains, locus YLR058C, strain SHM2, hits give low values 1.01 | S. cerevisiae deletion strains, locus YLR102C, strain apc9, hits give low values 0.998 | S. cerevisiae deletion strains, locus YLR113W, strain HOG1, hits give low values 0.973 | S. cerevisiae deletion strains, locus YLR221C, strain rsa3, hits give low values 0.982 | S. cerevisiae deletion strains, locus YLR258W, strain gsy2, hits give low values 0.983 | S. cerevisiae deletion strains, locus YLR262C, strain YPT6 (second series), hits give low values 0.97 | S. cerevisiae deletion strains, locus YLR262C, strain YPT6, hits give low values 1.04 | S. cerevisiae deletion strains, locus YLR268W, strain sec22, hits give low values 1.04 | S. cerevisiae deletion strains, locus YLR320W, strain mms22, hits give low values 0.969 | S. cerevisiae deletion strains, locus YLR330W, strain CHS5, hits give low values 1.01 | S. cerevisiae deletion strains, locus YLR342W, strain FKS1 (second series), hits give low values 1.01 | S. cerevisiae deletion strains, locus YLR342W, strain FKS1, hits give low values 0.962 | S. cerevisiae deletion strains, locus YLR357W, strain rsc2, hits give low values 0.939 | S. cerevisiae deletion strains, locus YLR370C, strain arc18, hits give low values 0.973 | S. cerevisiae deletion strains, locus YLR371W, strain rom2, hits give low values 0.976 | S. cerevisiae deletion strains, locus YLR384C, strain iki3, hits give low values 0.963 | S. cerevisiae deletion strains, locus YLR418C, strain cdc73, hits give low values 0.999 | S. cerevisiae deletion strains, locus YML016C, strain PPZ1, hits give low values 1.01 | S. cerevisiae deletion strains, locus YML032C, strain rad52, hits give low values 1.02 | S. cerevisiae deletion strains, locus YML120C, strain ndi1, hits give low values 0.974 | S. cerevisiae deletion strains, locus YML124C, strain tub3, hits give low values 0.991 | S. cerevisiae deletion strains, locus YMR058W, strain fet3, hits give low values 0.98 | S. cerevisiae deletion strains, locus YMR078C, strain ctf18, hits give low values 1 | S. cerevisiae deletion strains, locus YMR125W, strain sto1, hits give low values 0.936 | S. cerevisiae deletion strains, locus YMR129W, hits give low values 0.954 | S. cerevisiae deletion strains, locus YMR205C, strain PFK2, hits give low values 0.979 | S. cerevisiae deletion strains, locus YMR223W, strain ubp8, hits give low values 0.99 | S. cerevisiae deletion strains, locus YMR231W, strain pep5, hits give low values 0.977 | S. cerevisiae deletion strains, locus YMR263W, strain SAP30, hits give low values 1.02 | S. cerevisiae deletion strains, locus YMR307W, strain GAS1, hits give low values 1.05 | S. cerevisiae deletion strains, locus YNL067W, strain RPL9B, hits give low values 1.02 | S. cerevisiae deletion strains, locus YNL071W, strain lat1, hits give low values 0.956 | S. cerevisiae deletion strains, locus YNL128W, strain TEP1, hits give low values 1.01 | S. cerevisiae deletion strains, locus YNL153C, strain GIM3, hits give low values 1.02 | S. cerevisiae deletion strains, locus YNL183C, strain NPR1, hits give low values 0.941 | S. cerevisiae deletion strains, locus YNL209W, strain ssb2, hits give low values 0.945 | S. cerevisiae deletion strains, locus YNL233W, strain BNI4, hits give low values 1.03 | S. cerevisiae deletion strains, locus YNL248C, strain rpa49, hits give low values 0.948 | S. cerevisiae deletion strains, locus YNL250W, strain rad50, hits give low values 0.988 | S. cerevisiae deletion strains, locus YNL271C, strain bni1, hits give low values 0.998 | S. cerevisiae deletion strains, locus YNL298W, strain CLA4, hits give low values 1.01 | S. cerevisiae deletion strains, locus YNL307C, strain MCK1, hits give low values 0.996 | S. cerevisiae deletion strains, locus YNL322C, strain KRE1 (second series), hits give low values 0.927 | S. cerevisiae deletion strains, locus YNL322C, strain KRE1, hits give low values 1 | S. cerevisiae deletion strains, locus YNR049C, strain mso1, hits give low values 0.973 | S. cerevisiae deletion strains, locus YNR052C, strain pop2, hits give low values 1 | S. cerevisiae deletion strains, locus YOL006C, strain TOP1, hits give low values 1.07 | S. cerevisiae deletion strains, locus YOL012C, strain htz1 0.779 | S. cerevisiae deletion strains, locus YOL147C, strain pex11, hits give low values 0.996 | S. cerevisiae deletion strains, locus YOR001W, strain rrp6, hits give low values 0.97 | S. cerevisiae deletion strains, locus YOR061W, strain CKA2, hits give low values 1.02 | S. cerevisiae deletion strains, locus YOR069W, strain VPS5, hits give low values 1.01 | S. cerevisiae deletion strains, locus YOR070C, strain gyp1, hits give low values 0.964 | S. cerevisiae deletion strains, locus YOR080W, strain dia2, hits give low values 0.969 | S. cerevisiae deletion strains, locus YOR083W, strain WHI5, hits give low values 0.979 | S. cerevisiae deletion strains, locus YOR106W, strain vam3, hits give low values 0.948 | S. cerevisiae deletion strains, locus YOR136W, strain idh2, hits give low values 0.995 | S. cerevisiae deletion strains, locus YOR144C, strain elg1, hits give low values 1 | S. cerevisiae deletion strains, locus YOR184W, strain ser1, hits give low values 0.998 | S. cerevisiae deletion strains, locus YOR231W, strain MKK1, hits give low values 0.994 | S. cerevisiae deletion strains, locus YOR265W, strain rbl2, hits give low values 0.983 | S. cerevisiae deletion strains, locus YOR270C, strain vph1, hits give low values 0.935 | S. cerevisiae deletion strains, locus YOR290C, strain snf2, hits give low values 0.968 | S. cerevisiae deletion strains, locus YOR316C, strain cot1, hits give low values 0.994 | S. cerevisiae deletion strains, locus YPL051W, strain arl3, hits give low values 0.983 | S. cerevisiae deletion strains, locus YPL055C, strain LGE1, hits give low values 1.01 | S. cerevisiae deletion strains, locus YPL078C, strain atp4, hits give low values 0.968 | S. cerevisiae deletion strains, locus YPL106C, strain sse1, hits give low values 0.957 | S. cerevisiae deletion strains, locus YPL240C, strain hsp82, hits give low values 0.965 | S. cerevisiae deletion strains, locus YPL241C, strain CIN2, hits give low values 1.01 | S. cerevisiae deletion strains, locus YPL256C, strain CLN2, hits give low values 0.979 | S. cerevisiae deletion strains, locus YPR119W, strain clb2, hits give low values 1 | S. cerevisiae deletion strains, locus YPR141C, strain kar3, hits give low values 0.996 | S. cerevisiae deletion strains, locus YPR163C, strain tif3, hits give low values 0.996 | S. cerevisiae deletion strains, locus YPR167C, strain met16, hits give low values 1 | S. cerevisiae deletion strains, strain wtn01, hits give low values 1.01 | S. cerevisiae strains, strain wild type, hits give low values 1.01
